The structures appear in SMILES notation. Inconclusive results are not listed. Active and inactive are the calls of the source. The calls were made as follows: active = hit-call score of the fitted dose curve at least 0.9, where 1 is the maximum; inconclusive = response in the unintended direction; inactive = score below 0.9.

Usually AC50 stands for the concentration giving half of the maximal activity seen.

Sequence of human CYP2D6, CYP2D6 (gene 1565) (P10635 whole entry, looked up): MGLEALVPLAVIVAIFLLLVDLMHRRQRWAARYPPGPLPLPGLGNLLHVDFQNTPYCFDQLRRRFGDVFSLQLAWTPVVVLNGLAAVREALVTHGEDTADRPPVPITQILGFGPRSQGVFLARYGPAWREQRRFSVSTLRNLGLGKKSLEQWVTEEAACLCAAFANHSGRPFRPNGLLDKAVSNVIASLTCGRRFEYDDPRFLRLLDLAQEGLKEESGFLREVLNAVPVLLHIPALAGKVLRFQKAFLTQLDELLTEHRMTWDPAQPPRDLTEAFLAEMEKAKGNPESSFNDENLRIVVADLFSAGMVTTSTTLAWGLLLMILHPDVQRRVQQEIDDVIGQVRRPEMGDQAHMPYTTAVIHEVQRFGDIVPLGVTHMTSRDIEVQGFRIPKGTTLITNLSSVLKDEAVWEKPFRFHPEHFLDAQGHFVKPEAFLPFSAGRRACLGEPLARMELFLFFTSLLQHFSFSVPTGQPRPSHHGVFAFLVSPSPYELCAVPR
Sequence of human CYP19A1, CYP19A1 (gene 1588) (P11511 whole entry, looked up): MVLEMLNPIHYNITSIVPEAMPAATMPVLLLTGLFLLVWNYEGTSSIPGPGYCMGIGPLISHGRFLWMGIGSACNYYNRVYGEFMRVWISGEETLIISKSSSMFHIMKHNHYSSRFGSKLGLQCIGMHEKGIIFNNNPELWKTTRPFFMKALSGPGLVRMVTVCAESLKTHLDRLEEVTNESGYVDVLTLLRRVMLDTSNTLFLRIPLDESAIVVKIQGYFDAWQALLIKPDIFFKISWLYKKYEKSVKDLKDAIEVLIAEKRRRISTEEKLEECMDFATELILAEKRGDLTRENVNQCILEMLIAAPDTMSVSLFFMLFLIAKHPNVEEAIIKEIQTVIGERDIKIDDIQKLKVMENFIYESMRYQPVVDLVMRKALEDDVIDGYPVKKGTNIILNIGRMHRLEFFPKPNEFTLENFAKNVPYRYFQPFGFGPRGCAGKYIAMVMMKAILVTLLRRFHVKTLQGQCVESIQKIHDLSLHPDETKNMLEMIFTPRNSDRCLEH

In the first assay the target is human CYP19A1, CYP19A1 (gene 1588) (UniProt P11511). The experiment in a line: NVS_ADME_hCYP19A1: NovaScreen (NVS) CYP450-related Enzyme Activity (ADME) Assay for human CYP19A1 (AID 2283098).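 As to AC50: potency for inhibitors seen as loss of fluorescent enzyme signal.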 Summed up:
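Fluorescence intensity read-out; activity taken as signal loss relative to acetonitrile vehicle. Extracted enzyme, specific substrate, no cells, 0.5 h exposure. Duplicate single-point screen at 10 uM, then concentration–response follow-up for actives.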
With `CCCCCCCCOC(=O)c1ccc(O)cc1`, the half-maximal activity concentration (AC50) was 7.86 µM (active).
Take `C[C@]12CC[C@@H]3c4ccc(O)cc4CC[C@H]3[C@@H]1CC[C@@H]2O`: the result was inactive.
Same read-out and setting: to `CC/C(=C(\c1ccccc1)c1ccc(OCCN(C)C)cc1)c1ccccc1` belongs “inactive”; to `CC(=O)OC(C)(C)C`, “inactive”.
As for `CCCCC/C=C\C=C\C(=O)OCC`, the AC50 is 15.6 µM (active).
On to `CC(=O)C1=C(C)[C@@H]2C[C@@]3(C1)[C@H](C)CC[C@H]3C2(C)C`, for which the compound was classed as inactive.
In the case of `O=C(c1ccc(OCCN2CCCCC2)cc1)c1c(-c2ccc(O)cc2)sc2cc(O)ccc12`, the AC50 is 4.25 µM (active) [middle of 4 runs].

In the next assay the target is human CYP2D6, CYP2D6 (gene 1565) (UniProt P10635). The experiment in a line: NVS_ADME_hCYP2D6: NovaScreen (NVS) CYP450-related Enzyme Activity (ADME) Assay for human CYP2D6 (AID 2283107). An outline of the steps:
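Biochemical fluorescence assay, insect-cell-derived enzyme. Read at 1 h; inhibition taken from loss of signal against acetonitrile. Screened at 10 uM in duplicate, with concentration series for actives.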
For `CC(C)Cc1ccc(C(C)C(=O)O)cc1` (stereo not given), the outcome was inactive.
Regarding `O=[N+]([O-])c1cc(N(CCO)CCO)ccc1NCCO`, the AC50 was 3.87 µM (active).
Still for that read-out and setting: in the case of `O=S1(=O)CC(Cl)(Cl)C(Cl)(Cl)C1` it was 4.55 µM (active).

Source of the values: PubChem BioAssay (EPA / NIEHS).
